# Data reported in ChEMBL document CHEMBL3433997, “St. Jude Leishmania screening dataset” (2016).
# Molecular target: Glucose transporter (Leishmania mexicana) (UniProt O61059)
# Test: ST_JUDE_LEISH: Cytotoxicity at 2uM final concentration against transgenic Leishmania Mexicana promastigotes LmGT2 that are glucose transport deficient and complemented with the L. Mexicana glucose transporter 2. Activity is measured by DNA content using SYBR green in vitro
# Type: functional
row,Compound,inhibition [%]
1,O=C(NCC1CCN(Cc2ccc3c(c2)OCCO3)C1)c1cc(-c2ccccc2F)cs1 (stereo not given),7.55
2,COc1ccc(CNC2Cc3ccccc3C2)cc1-c1ccc(S(=O)(=O)NCc2ccccc2)s1,4.36
3,Cc1cc(N)c2cc(NC(=O)/C=C/c3ccccc3Cl)ccc2n1,-0.21
4,CCCCCCN1CCN(Cc2cccc(NC(=O)c3cc4ccccc4o3)c2)CC1,1.59
5,O=C(CC1NC(=O)c2ccccc21)Nc1ccc(-c2ccc(-c3nc4cc(C(F)(F)F)ccc4[nH]3)cc2)cc1 (stereo not given),5.45
6,c1ccc(CNCc2cccc(-c3cccc(-c4nc5ccccc5[nH]4)c3)c2)cc1,3.48
7,CN(C)CCNc1ncnc2c1[nH]c1ccc(Br)cc12,1.38
8,CCc1cn2c3c(cc(C(=O)N[C@@H](Cc4cc(F)cc(F)c4)[C@H](O)CNC4CC4)cc13)N(C)S(=O)(=O)CC2,3.48
9,COc1ccc(NC(=O)[C@H](CC(C)C)Nc2cc(C)nc(NCc3cccc(C)c3)n2)cc1,7.22
10,O=C(Nc1cc(C(F)(F)F)ccc1Cl)c1ccc(Cn2cc(Br)cn2)cc1,-9.62
11,CN1CCC(NCc2ccc(-c3ccc(C(F)(F)F)cc3)cc2)CC1,0.62
12,CC(C)CN(C)c1ncnc2c1nc(-c1cncc(C#N)c1)n2CCNCc1ccccc1,4.39
13,Cc1[nH]c(C)c(-c2ccc(OCc3ccc(OC(F)(F)F)cc3)nc2)c(=O)c1Cl,11.2
14,CCc1c(CCNCCCCCCNCCc2ccc(Br)cc2)ccc(O)c1O,1.12
15,CC(C)CCN1CCC(Oc2ccc(NC(=O)c3ccc4ncccc4c3)cc2Cl)C1 (stereo not given),1.94
16,CC(C)CNCc1ccc(-c2ccccc2CN(C(=O)NCCc2ccccc2)C2CCN(Cc3ccccc3)CC2)cc1,-0.19
17,COc1ccc2ncc(F)c([C@@H](O)CN3CCC(NCc4cc5c(cn4)OCS5)CC3)c2c1,4.52
18,FC(F)(F)c1ccc2c(NCCc3ccccc3)ccnc2c1,3.79
19,COc1ccc(NC(=O)N2CCCN(CCCCCNC(=O)/C=C/c3ccc(Cl)cc3)CC2)cc1Cl,0.93
20,Cc1ccc(S(=O)(=O)NC2=NC(=N)N(OCc3ccc(Cl)c(Cl)c3)C(C)(C)N2)cc1,13.9

row,Compound,inhibition [%]
1,COc1ccc(Nc2nc(N/N=C/c3cc(Br)ccc3O)nc(Nc3ccc([N+](=O)[O-])cc3)n2)cc1,1.51
2,CC(=O)N(C)c1cccc(C(=O)Nc2ccc(-c3cccc(-c4nc5cccc(C)c5[nH]4)c3)cc2)c1,-8.47
3,CC1(C)OC[C@]2(C)[C@@H](CC[C@]3(C)C4=CC(=O)CCC4CC[C@@H]23)O1 (stereo not given in full),2.59
4,COc1cccc(NC(=O)NCCNc2ccnc(Nc3ccc(F)cc3)n2)c1,0.9
5,CCCCCCCN1CCC(NC(=O)Nc2ccnc3ccc(OC)cc23)C(C(=O)OCC)C1 (stereo not given),-2.59
6,CCCOc1cc(OCCC)cc(-c2ccc(C(=O)Nc3ccc4ccc(C)nc4c3)c(=O)[nH]2)c1,3.33
7,CCCCN(CCCC)/C(=N/c1cccc(Cl)c1Cl)Nc1ccc(C#N)cc1O,-4.06
8,CCCCCCOc1ccc(C(=O)NCCCC2CCN(CCCCCNC(=O)C=Cc3ccc(Cl)c(Cl)c3)CC2)cc1,3.91
9,OC(CNCc1cccc(Oc2ccc(Cl)cc2)c1)c1cc(C(F)(F)F)cc(C(F)(F)F)c1 (stereo not given),-2.95
10,CCOc1cccc(C(=O)Nc2ccc(-c3nc4ccccc4[nH]3)cc2)c1,3.58
11,CCC(C)OC(=O)C1=C(C)NC2=C(C(=O)CC(c3ccc(OC)c(OC)c3)C2)C1c1cccc(O)c1 (stereo not given),1.16
12,Cc1cc(Nc2ccc(C)c(C)c2)n2nc(C)nc2n1,5.46
13,CCNc1cc(C(=O)N[C@@H](Cc2ccccc2)[C@H](O)CNC23CCC(CC2)CC3)cc(N2CCCCS2(=O)=O)c1,0.09
14,Cc1ccc(Nc2nc3cc(Nc4ccnc(Nc5cccc(CS(C)(=O)=O)c5)n4)ccc3o2)cc1,0.38
15,COc1cc(CN2CCC(N3CCc4cc(NC(=O)c5cc(C)on5)ccc43)C2)ccc1F (stereo not given),3.34
16,Cc1cccc(-c2ccc(CNC3CCN(CC4Cn5c(=O)ccc6ccc(F)c4c65)CC3)cn2)c1 (stereo not given),1.89
17,CCN(CCCN1CCCCC1)c1cc(C)nc(Nc2ccc(C(F)(F)F)cc2)n1,3.9
18,CC(C)NCc1cccc(-c2ccc(NC(=O)c3ccc(C#N)cc3)cc2)c1,10
19,CCC1(CC)NC(N)=NC(=N)N1OCc1ccc(Cl)c(Cl)c1,4.43
20,CN1CCC(N2CCN(Cc3ccc(-c4cccc(-c5nc6ccccc6[nH]5)c4)cc3)CC2)CC1,1.93
